# Test results: PubChem BioAssay AID651994 (Sanford-Burnham Center for Chemical Genomics, 2013)
# Out of some 2,500 compounds screened, about 790 (32%) were called active. A selection follows. A number with no mark means an inactive call.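 The calls were made as follows: active = mean cytotoxicity at 5 µM above about 25% (limit read from the data); inactive = the rest.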
# Assay: cell viability loss, Sufu-null reporter line – ATP luminescence, single concentration, cytotoxicity control for Gli-SUFU antagonist project, confirmation (AID 651994);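 also: cells exposed to compound overnight for roughly 16 to 18 hours; plate controls were DMSO wells with cells for no effect and medium without cells for full effect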
# Settings: Sufu-KO-LIGHT cells cytotoxicity, at 5 µM, stronger effect = higher value
row,Structure (SMILES),cytotoxicity
1,CCn1c(SCc2ccccc2)nc2cc(OC)c(OC)cc2c1=O,23.5%
2,CC(C)Oc1ccc(CN2CCC(n3nccc3NC(=O)c3cccnc3)CC2)cc1,4.98%
3,COc1ccccc1C1C2=C(COC2=O)Nc2cc3c(cc21)OCO3 (configuration not stated),50.9% (active)
4,CN(NC(=O)c1ccccc1F)c1nc(C(F)(F)F)nc2ccccc12,56.2% (active)
5,CCNC(=S)N(CCN(CC)CC)Cc1cc2cc3c(cc2[nH]c1=O)OCO3,6.68%
6,O=C(NC1CCN(C(=S)Nc2ccc(Cl)cc2)CC1)C1CCCCC1,2.7%
7,Cc1ccc(-c2nc(CSCC(=O)NC3CCN(Cc4ccccc4)CC3)c(C)o2)cc1,12%
8,COc1ccc2c(C)cc3nnnn3c2c1,27% (active)
9,Cc1ccsc1C(=O)OCC(=O)c1cc(C)n(CC2CCCO2)c1C (configuration not stated),26.6% (active)
10,COc1cccc2cc(C(N)=O)/c(=N\NC(=O)c3ccccc3)oc12,19.1%
11,O=C(Cn1cc(C(=O)C2CC2)c2ccccc21)Nc1ccccc1Cl,16.3%
12,CCCOc1ccc(Cc2c(Cl)nc(SC)nc2NC)cc1,31.8% (active)
13,Cc1cc2[nH]ncc2cc1NC(=S)NC(=O)c1ccccc1,2.37%
14,O=C(Nc1cc2c3c(c1)C1CCCC1CN3CC1CCCC21)c1ccc([N+](=O)[O-])cc1 (configuration not stated),29.3% (active)
15,COc1ccc(OC)c(Cc2cnc3nc(N)nc(N)c3c2C)c1,15.7%
16,COc1ccc(NS(=O)(=O)c2ccc(NC(C)=O)cc2)cc1OC,14%
17,O=C1C=C(c2ccnc3cc(Cl)ccc23)C[C@@H](c2ccc3c(c2)OCO3)C1,30.6% (active)
18,COc1ccc(C(=O)NC2CCCc3c2cnn3-c2cccc(C)c2C)c(OC)n1 (configuration not stated),26.7% (active)
19,CC(=O)Nc1ccc(NC(=O)c2ccc3c(c2)C(=O)N(c2ccccc2C)C3=O)cc1,24.5%
20,O=C1/C(=C/c2ccc(F)cc2)SC(=S)N1NS(=O)(=O)c1ccccc1,16.4%
21,CCOC(=O)c1cnc(-n2nc(C)cc2C)nc1NNc1cc(C)nc(-c2ccccc2)n1,24%
22,COc1ccc(OC)c(/C=N/NC(=O)c2ccc[n+](CC(=O)c3ccccc3)c2)c1,26.3% (active)
23,Cc1onc(-c2ccccc2)c1C(=O)Nc1ccccc1C#N,7.65%
24,CC(C)Oc1ccc(/C=N/NC(=O)c2nnn(-c3nonc3N)c2CN(C)C2CCCCC2)cc1,9.64%
25,Cc1ccc(C(=O)C[n+]2cc(-c3ccccc3)n3c2CCCCC3)cc1,38.4% (active)
26,CC(C)c1ccc(OCC(O)CN2CCN(c3ccccn3)CC2)cc1 (configuration not stated),9.73%

row,Structure (SMILES),cytotoxicity
1,CNc1ccc(SC#N)cc1,3.32%
2,Cc1ccc(NC(=O)CN(C)CC(=O)Nc2cccc(F)c2)cc1[N+](=O)[O-],29% (active)
3,Cc1ccc(C)c(S(=O)(=O)N2CCN(c3ncnc4sccc34)CC2)c1,69.2% (active)
4,Cc1nonc1C1CCCN1C(=O)c1cc(COc2cccc(C(F)(F)F)c2)on1 (configuration not stated),29.3% (active)
5,C=CCC1(CC=C)CCCN1C(=O)c1cc(COc2ccc(-n3cncn3)cc2)on1,36.4% (active)
6,COc1ccccc1CNC(=O)C1CCN(c2nc3ccccc3o2)CC1,17.9%
7,O=[N+]([O-])c1ccc(N2CCN(CC(O)COc3ccccc3)CC2)cc1 (configuration not stated),30.6% (active)
8,COc1ccccc1/C=C/CN1CCC(CO)(Cc2ccccc2)CC1,-4.47%
9,CCOc1ccc(-n2c(O)c(/C=N/Nc3nc(C)cc(C)n3)c3ccccc3c2=O)cc1,17.6%
10,COc1ccccc1CCNC(=O)C(=O)NCCC1CCCCN1S(=O)(=O)c1cccs1 (configuration not stated),20.7%
11,CN(C)C(CNC(=O)Cc1ccc([N+](=O)[O-])cc1)c1ccccc1 (configuration not stated),15.4%
12,O=C1/C(=C\c2cccnc2)CN(Cc2ccccc2)C/C1=C\c1cccnc1,10.1%
13,CC1(C)CC(=O)c2c(n(S(=O)(=O)c3ccccc3)c3ccc(NS(=O)(=O)c4ccccc4)cc23)C1,23.1%
14,CC1CC2=C(CC1/C=N/NC(N)=S)C(C)(C)CCC2 (configuration not stated),11.9%
15,COCCn1c(CN2CCC(Cc3ccccc3)CC2)nc2c1c(=O)n(C)c(=O)n2C,19.8%
16,CCCc1nc(N)nc2c1C(=O)CC(C)(C)C2,5.9%
17,COC(=O)Cc1[nH]n(-c2nc3ccccc3s2)c(=O)c1C(C)=Nc1ccc(OC)cc1,15.6%
18,CN(C)c1cc[n+](Cc2ccccc2)cc1,33.3% (active)
19,CC(=O)N1CCCc2cc(S(=O)(=O)N3CCCC(C(=O)N4CCN(c5cccc(Cl)c5)CC4)C3)ccc21 (configuration not stated),24.2%
20,CCc1c(C)[nH]c(=S)c(C#N)c1C,9%
21,O=C(O)c1ccc(N/N=C/c2ccc3ncccc3c2)cc1,22.3%
22,CCCCNc1nc2c(c(=O)n(C)c(=O)n2C)n1Cc1cccc(OC)c1,44.5% (active)
23,Cc1ccc(S(=O)(=O)N2C[C@@H]3CCCC[C@@H]3[C@@H](C)[C@H]2c2cn(Cc3ccccc3)c3ccc(F)cc23)cc1,7.61%
24,CCc1c(C)nc2cc(C)[nH]n2c1=O,10.3%
25,CC(=O)OCCC(C)C,-7.84%
26,O=C(CN1CCN(S(=O)(=O)c2cc(Cl)ccc2Cl)CC1)c1ccc(O)c(O)c1,14.6%

row,Structure (SMILES),cytotoxicity
1,CC1(C)Cc2ccccc2/C(=C/C(=O)c2ccccc2)N1,4.12%
2,COc1ccc(C(=O)NCc2nnc(SCCOc3ccccc3)n2C)cc1,10.2%
3,Cc1c(Cl)c([N+](=O)[O-])nn1Cc1ccc(C(=O)N/N=C\c2cc(Cl)ccc2O)o1,29% (active)
4,CNc1nnc(-c2ccco2)s1,-0.36%
5,COc1cccc(-n2cc(C(=O)O)c3ccccc3c2=O)c1,25.1% (active)
6,CC(=O)c1c(C)[nH]c(C(=O)OCC(=O)Nc2sc3c(c2C#N)CCCC3)c1C,17.2%
7,Cc1ccc(-c2nc3c(cnn3-c3ccccc3)c(=O)o2)cc1,8.43%
8,COc1cc(C(=O)OC(C)C(=O)NCC2CCCCC2)cc(NC(=O)c2ccco2)c1OC (configuration not stated),-2.91%
9,Cc1ccc(S(=O)(=O)NC(C)C(=O)Nc2ccccc2C(=O)N2CCCC2)cc1 (configuration not stated),12.8%
10,CSc1ncccc1C(=O)Nc1nc2ccc(F)cc2s1,28.1% (active)
11,N#Cc1ccc(C(=O)Nc2nc(-c3cccs3)c(C(=O)C(F)(F)F)s2)cc1,32.7% (active)
12,CN(C)CCN(C(=O)C1CCCCC1)c1nc2cc3c(cc2s1)OCO3,20.3%
13,COc1ccc(NS(=O)(=O)c2ccc(N3CCN(CCO)CC3)c([N+](=O)[O-])c2)cc1,16.4%
14,NS(=O)(=O)c1ccc(CCNC(=O)CCCn2c(SCC(=O)N3CCCC3)nc3ccsc3c2=O)cc1,-12.7%
15,Brc1c(CSc2nncc3ccccc23)nc2ccccn12,-3.37%
16,CCC1CCCCN1CCCNC(=O)Cn1nc(-c2ccccc2)ccc1=O (configuration not stated),20.3%
17,CCN(CC)CCNC(=O)c1ccc(NC(=O)c2cc(-c3ccncc3)nc3ccccc23)cc1,16.3%
18,O=C(c1cc(Cl)cc(Cl)c1)N1CCC(=O)N(C(COCc2ccccc2)Cc2ccccc2)CC1 (configuration not stated),21.8%
19,C=CCNC(=S)/N=c1/ccccn1Cc1ccccc1,22.1%
20,O=C(Nc1cccc(S(=O)(=O)Nc2ccc(Cl)cc2)c1)c1ccc2c(c1)OCCO2,28.9% (active)
21,COc1ccccc1N1CCN(Cc2cc(OC)c3c(c2)OCO3)CC1,22.5%
22,NC(N)=Nc1nc(-c2ccccc2)c2cc(Cl)ccc2n1,27.1% (active)
23,Cc1cc(C(=O)CSc2nc(N)cc(=O)[nH]2)c(C)n1-c1cccc(F)c1,34.2% (active)
24,Cc1ccccc1C(=O)NC(=S)Nc1ccc(N2CCN(C(=O)c3ccccc3)CC2)cc1,32.2% (active)
25,COc1ccc(NC(=O)[C@H](NC(=O)[C@@H]2Cc3ccccc3CN2)c2ccccc2)cc1,6.92%
